Laboratory results as given in PubChem BioAssay AID1159580 (chemical genetic matrix, 2015).
“And” between values parts separate entries of the source, which are not always exact repeats. Equal values may be shown once. Screen size: about 5,500 compounds; about 2,000 (36%) were called active. About 18% were inconclusive and are not listed. Cut-off read from the data, not from the text of the source: active = normalized growth mostly below about 0.91 (no sharp cut-off); inconclusive = no clear call, values can overlap the other calls; inactive = mostly above about 0.92. The list shows a part of the results.

Assay: chemical genetic growth profiling, strain panel (AID 1159580);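 note: tested at 20 µM; growth read once vehicle control cultures reached saturation at 30 °C; 1 = growth at the plate median or of vehicle wells; lower values mean less growth of the strain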
Details: S. cerevisiae deletion strains, growth OD

Measured: normalized growth

O=C(C1CCCCC1)N1CC(=O)N2CCc3ccccc3C2C1 (stereo not drawn)
inactive: locus YAL021C, strain ccr4, active compounds read low 0.999 | locus YAL026C, strain drs2, active compounds read low 1 | locus YAL030W, strain snc1, active compounds read low 1.01 | locus YAL040C, strain CLN3, active compounds read low 1.05 | locus YBL061C, strain skt5, active compounds read low 1.01 | locus YBR009C, strain hhf1, active compounds read low 1.01 | locus YBR021W, strain FUR4, active compounds read low 0.993 | locus YBR023C, strain chs3, active compounds read low 1.02 | locus YBR171W, strain sec66, active compounds read low 1.01 | locus YBR229C, strain ROT2, active compounds read low 1 | locus YBR231C, strain swc5, active compounds read low 0.983 | locus YBR279W, strain paf1, active compounds read low 1.01 | locus YCL011C, strain gbp2, active compounds read low 1.03 | locus YCL016C, strain dcc1, active compounds read low 1.04 | locus YCL029C, strain bik1, active compounds read low 1.01 | locus YCL061C, strain MRC1 (second series), active compounds read low 1 | locus YCL061C, strain MRC1, active compounds read low 1.01 | locus YCL069W, strain vba3, active compounds read low 1.01 | locus YCR088W, strain abp1, active compounds read low 1.01 | locus YDL005C, strain med2, active compounds read low 1.01 | locus YDL035C, strain GPR1, active compounds read low 1 | locus YDL040C, strain nat1, active compounds read low 0.992 | locus YDL074C, strain BRE1, active compounds read low 1.01 | locus YDL101C, strain DUN1, active compounds read low 1.01 | locus YDL134C, strain PPH21, active compounds read low 1 | locus YDL185W, strain tfp1, active compounds read low 1.01 | locus YDL192W, strain arf1, active compounds read low 1.01 | locus YDR001C, strain nth1, active compounds read low 1 | locus YDR069C, strain doa4, active compounds read low 0.978 | locus YDR101C, strain arx1, active compounds read low 1.03 | locus YDR137W, strain rgp1, active compounds read low 1.03 | locus YDR159W, strain sac3, active compounds read low 0.976 | locus YDR162C, strain NBP2, active compounds read low 1 | locus YDR195W, strain ref2 0.981 | locus YDR297W, strain sur2, active compounds read low 1.01 | locus YDR318W, strain mcm21, active compounds read low 1.02 | locus YDR334W, strain swr1, active compounds read low 1.01 | locus YDR335W, strain msn5, active compounds read low 0.999 | locus YDR363W, strain ESC2, active compounds read low 1.04 | locus YDR388W, active compounds read low 1.01 | locus YDR392W, strain spt3, active compounds read low 0.862 | locus YDR502C, strain sam2, active compounds read low 1.01 | locus YEL003W, strain gim4, active compounds read low 0.995 | locus YEL037C, strain rad23, active compounds read low 0.999 | locus YEL061C, strain CIN8 (second series), active compounds read low 1 | locus YEL061C, strain CIN8, active compounds read low 1 | locus YER002W, strain NOP16, active compounds read low 1.01 | locus YER015W, strain faa2, active compounds read low 1 | locus YER016W, strain bim1, active compounds read low 0.989 | locus YER110C, active compounds read low 1.02 | locus YER111C, strain swi4, active compounds read low 1 | locus YER155C, strain BEM2 (second series), active compounds read low 0.913 | locus YER155C, strain BEM2, active compounds read low 1 | locus YER167W, strain BCK2, active compounds read low 1 | locus YFR010W, strain ubp6, active compounds read low 1.01 | locus YGL078C, strain dbp3, active compounds read low 1.01 | locus YGL086W, strain mad1, active compounds read low 1.01 | locus YGL167C, strain pmr1, active compounds read low 1.01 | locus YGL173C, strain kem1, active compounds read low 1 | locus YGL227W, strain vid30, active compounds read low 1.01 | locus YGL240W, strain doc1, active compounds read low 0.978 | locus YGL248W, strain PDE1, active compounds read low 1.01 | locus YGL253W, strain hxk2, active compounds read low 0.982 | locus YGR078C, strain PAC10, active compounds read low 1 and 1.01 | locus YGR135W, strain pre9, active compounds read low 0.998 | locus YGR252W, strain gcn5, active compounds read low 0.953 | locus YHR013C, strain ard1, active compounds read low 0.988 | locus YHR027C, strain rpn1, active compounds read low 1.01 | locus YHR030C, strain SLT2, active compounds read low 1 and 1.01 | locus YHR079C, strain IRE1 (second series), active compounds read low 1.01 | locus YHR079C, strain IRE1, active compounds read low 1.01 | locus YHR094C, strain hxt1, active compounds read low 1.01 | locus YHR129C, strain ARP1, active compounds read low 0.992 | locus YHR142W, strain chs7, active compounds read low 1 | locus YHR200W, strain rpn10, active compounds read low 1.01 | locus YIL066C, strain RNR3, active compounds read low 1.01 | locus YIL073C, strain SPO22, active compounds read low 1.01 | locus YIL125W, strain kgd1, active compounds read low 1.01 | locus YIR030C, strain dcg1, active compounds read low 1.01 | locus YJL092W, strain hpr5, active compounds read low 1 | locus YJL095W, strain BCK1 (second series), active compounds read low 1.01 | locus YJL095W, strain BCK1, active compounds read low 0.974 and 1.03 | locus YJL115W, strain asf1, active compounds read low 1.01 | locus YJL129C, strain trk1, active compounds read low 0.997 | locus YJL134W, strain LCB3, active compounds read low 1 | locus YJL154C, strain vps35, active compounds read low 1 | locus YJL164C, strain tpk1, active compounds read low 1.02 | locus YJL166W, strain qcr8, active compounds read low 1.02 | locus YJL168C, strain set2, active compounds read low 1.01 | locus YJL187C, strain SWE1 (second series), active compounds read low 1.01 | locus YJL187C, strain SWE1, active compounds read low 1.01 | locus YJR043C, strain POL32, active compounds read low 1.01 | locus YJR066W, strain TOR1, active compounds read low 0.939
